These results are taken from PubChem BioAssay.

In test [1] the test system is Wnt5a (protein binding on small-molecule microarray). Put plainly: small molecules binding Wnt5a protein – biophysical, small-molecule microarray, 635/667 nm fluorescence, primary screen (AID 1142).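 Further: fluorescence read at 667 nm with signal to noise per printed feature.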 As to conditions: 635 nm fluorescence, higher = more signal.
The nature of test [2]: ATP-based viability of Huh7 replicon cells – cell-based, CellTiter-Glo luminescence, basal, 48 h, cytotoxicity control for HCV replication inhibitor project, primary screen (AID 1143).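 Further: Huh7 hepatoma cells carrying a hepatitis C replication reporter with no stimulus; test concentration not given here.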 Conditions: higher = more signal, called active from +8 up or from −8 down.
Test [3] in a line: Pseudomonas biofilm growth suppression – PAO1 strain, BacTiter-Glo luminescence, LB-PBS, primary screen (AID 1144). As to conditions: P. aeruginosa PAO1 biofilm, 12 h, higher = more signal.
A short description of test [4]: basal CRE-LacZ reporter activity in PC12 – cell-based, unstimulated, primary screen (AID 1145). Conditions: no forskolin, luminescence, 4.5 h, higher = more signal, called active from +8 up or from −8 down.
Test [5] can be described thus: forskolin-driven CRE-LacZ activity in PC12 – cell-based, CRE-LacZ reporter, forskolin-stimulated, primary screen (AID 1146).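 Further: PC12 cells with 6xCRE LacZ reporter stimulated by forskolin 10 µM; beta-galactosidase reporter signal reflecting CREB driven transcription.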 As to conditions: luminescence, 4.5 h, higher = more signal, called active from +8 up or from −8 down.
In test [6] the target is Streptavidin (Streptomyces avidinii) (UniProt P22629). Put plainly: compounds binding control protein streptavidin – biophysical, small-molecule microarray, 635/667 nm fluorescence, artefact control for SMM compound annotation, primary screen (AID 1147).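 Further: signal reflects streptavidin binding to arrayed compounds as a control protein.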 As to conditions: higher = more signal.
Streptavidin (Streptomyces avidinii), sequence (P22629 whole entry, looked up): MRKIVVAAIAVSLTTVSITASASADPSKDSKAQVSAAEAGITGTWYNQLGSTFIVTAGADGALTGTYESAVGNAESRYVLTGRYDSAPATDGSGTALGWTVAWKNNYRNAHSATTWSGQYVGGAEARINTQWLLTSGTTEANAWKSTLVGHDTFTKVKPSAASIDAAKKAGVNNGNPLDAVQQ
Test [7] in a line: probe aInhba binding on compound microarray – biochemical, small-molecule microarray, 635/667 nm fluorescence, primary screen (AID 1148).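 Further: score merges 667nm spot fluorescence with signal-to-noise for antibody binding to printed compounds.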 As to conditions: higher = more signal.
Test [8] addresses Torsin-1A (Homo sapiens) (UniProt O14656). Briefly: TOR1A wild-type binding on microarray – cell lysate, small-molecule microarray, lysate, 635/667 nm, primary screen (AID 1149). As to conditions: COS7 hTOR1A-WT lysate, 635 nm fluorescence, higher = more signal.
For test [9] the target is unchanged. Briefly: torsin A mutant lysate binding on microarrays – cell lysate, small-molecule microarray, COS7 lysate, 635/667 nm fluorescence, primary screen (AID 1150).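 Further: score pools 667 nm emission and signal to noise measuring lysate protein binding.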 Conditions: COS7 hTOR1A mutant lysate, 635 nm fluorescence, higher = more signal.
Test [10] relates to Sonic hedgehog protein (Shh). Put plainly: Sonic hedgehog microarray binding compounds – biochemical, small-molecule microarray, 635/667 nm fluorescence, primary screen (AID 1151).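 Further: Shh protein binding to compounds spotted on small-molecule microarray slides; score combines spot fluorescence intensity with signal-to-noise across triplicate slides.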 Conditions: 635 nm fluorescence, higher = more signal.
A short description of test [11]: optical density shifts of acrAB sulA E. coli – strain DRC41, OD650, 48 h, E. coli filamentation inducer project, primary screen (AID 1152).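 Further: E. coli MC1000 strain DRC41 lacking acrAB efflux pump and sulA.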 Conditions: higher = more signal, called active from +8 up or from −8 down.
Test [12] can be described thus: probe aLefty1 binding on compound microarray – biochemical, small-molecule microarray, 635/667 nm fluorescence, primary screen (AID 1153).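 Further: score merges spot fluorescence with signal-to-noise ratio from the scanned slide images.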 As to conditions: higher = more signal.
Test [13] can be described thus: plasmodial surface anion channel blockers, osmotic lysis – cell-based, P. falciparum Indochina, OD700, 1 h, primary screen (AID 1154). Conditions: P. falciparum Indochina infected RBC osmotic lysis, higher = more signal, called active from +8 up or from −8 down.
Test [14] can be described thus: plasmodial surface anion channel blockers, osmotic lysis – cell-based, P. falciparum Indochina, OD700, 2 h, primary screen (AID 1155).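 Further: lysis reports solute entry through the parasite surface anion channel PSAC.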 As to conditions: P. falciparum Indochina infected erythrocytes, higher = more signal, called active from +8 up or from −8 down.
A short description of test [15]: changes in parasitized red cell lysis, either direction – P. falciparum Indochina, OD700, 3 h, PSAC antagonist project, primary screen (AID 1156). Conditions: P. falciparum-infected erythrocytes, osmotic lysis, higher = more signal, called active from +8 up or from −8 down.
The nature of test [16]: plasmodial surface anion channel blockers, osmotic lysis – cell-based, P. falciparum Indochina, OD700, 18 h, primary screen (AID 1157). Conditions: P. falciparum Indochina infected erythrocytes, osmotic lysis OD700, 18 h; higher = more signal, called active from +8 up or from −8 down.
Test [17] is described as follows: S6 kinase pathway phospho-S6 level changes – cell-based, A549, cytoblot, luminescence, serum-stimulated, primary screen (AID 1158).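 Further: serum-stimulated A549 lung adenocarcinoma cells; signal is phosphorylated S6 detected by cytoblot immunostaining with HRP secondary.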 As to conditions: 5 h, higher = more signal.
For test [18], the target named is NADPH oxidase 2 (Homo sapiens) (UniProt P04839). Put plainly: compounds shifting NOX2 Amplex Red fluorescence – cell-based, HEK293-NOX2, PMA-stimulated, NOX inhibitor project, primary screen (AID 1159). Further: test concentration not given here. Conditions: 45 min, higher = more signal, called active from +8 up or from −8 down.
NADPH oxidase 2 (Homo sapiens), sequence (P04839 whole entry, looked up): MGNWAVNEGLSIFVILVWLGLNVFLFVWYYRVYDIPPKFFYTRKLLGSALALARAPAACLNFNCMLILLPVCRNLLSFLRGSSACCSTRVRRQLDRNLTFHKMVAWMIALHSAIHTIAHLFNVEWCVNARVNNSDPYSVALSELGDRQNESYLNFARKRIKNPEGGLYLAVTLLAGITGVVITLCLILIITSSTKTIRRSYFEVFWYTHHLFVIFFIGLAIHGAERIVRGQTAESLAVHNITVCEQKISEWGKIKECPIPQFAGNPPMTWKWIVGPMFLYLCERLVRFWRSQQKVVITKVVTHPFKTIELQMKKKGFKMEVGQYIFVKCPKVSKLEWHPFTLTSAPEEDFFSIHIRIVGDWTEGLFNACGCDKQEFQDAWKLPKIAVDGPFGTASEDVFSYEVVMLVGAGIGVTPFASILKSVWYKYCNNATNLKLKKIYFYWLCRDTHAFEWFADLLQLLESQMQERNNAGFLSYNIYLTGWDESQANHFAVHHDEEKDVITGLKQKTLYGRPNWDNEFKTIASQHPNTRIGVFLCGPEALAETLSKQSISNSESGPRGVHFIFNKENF
The target in test [19] is NADPH oxidase 4 (Homo sapiens) (UniProt Q9NPH5). Briefly: compounds shifting NOX4 Amplex Red fluorescence – cell-based, HEK293-NOX4, tetracycline-induced, NOX inhibitor project, primary screen (AID 1160). Conditions: HEK293-NOX4, Amplex Red H2O2 fluorescence, 45 min; higher = more signal, called active from +8 up or from −8 down.
NADPH oxidase 4 (Homo sapiens), sequence (Q9NPH5 whole entry, looked up): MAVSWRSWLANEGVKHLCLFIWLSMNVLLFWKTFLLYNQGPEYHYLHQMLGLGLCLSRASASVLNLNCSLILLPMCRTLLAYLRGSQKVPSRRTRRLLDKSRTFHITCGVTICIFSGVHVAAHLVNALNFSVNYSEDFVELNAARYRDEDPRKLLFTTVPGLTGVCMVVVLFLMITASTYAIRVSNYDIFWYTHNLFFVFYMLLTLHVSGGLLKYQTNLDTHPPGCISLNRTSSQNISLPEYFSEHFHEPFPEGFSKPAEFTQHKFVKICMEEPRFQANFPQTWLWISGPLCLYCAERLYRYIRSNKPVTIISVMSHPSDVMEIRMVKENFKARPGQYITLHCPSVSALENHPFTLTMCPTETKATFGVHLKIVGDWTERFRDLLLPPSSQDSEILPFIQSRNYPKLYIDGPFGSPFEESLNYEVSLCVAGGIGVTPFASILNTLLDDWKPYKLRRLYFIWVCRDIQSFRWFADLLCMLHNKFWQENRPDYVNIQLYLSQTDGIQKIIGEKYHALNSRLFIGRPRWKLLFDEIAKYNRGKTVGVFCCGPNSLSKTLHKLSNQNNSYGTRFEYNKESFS
The target of test [20] is NADPH oxidase 5 (Homo sapiens) (UniProt Q96PH1). Put plainly: compounds shifting NOX5 Amplex Red fluorescence – cell-based, HEK293-NOX5, NOX inhibitor project, primary screen (AID 1161). As to conditions: HEK293-NOX5, ionomycin, 45 min, higher = more signal.
NADPH oxidase 5 (Homo sapiens), sequence (Q96PH1 whole entry, looked up): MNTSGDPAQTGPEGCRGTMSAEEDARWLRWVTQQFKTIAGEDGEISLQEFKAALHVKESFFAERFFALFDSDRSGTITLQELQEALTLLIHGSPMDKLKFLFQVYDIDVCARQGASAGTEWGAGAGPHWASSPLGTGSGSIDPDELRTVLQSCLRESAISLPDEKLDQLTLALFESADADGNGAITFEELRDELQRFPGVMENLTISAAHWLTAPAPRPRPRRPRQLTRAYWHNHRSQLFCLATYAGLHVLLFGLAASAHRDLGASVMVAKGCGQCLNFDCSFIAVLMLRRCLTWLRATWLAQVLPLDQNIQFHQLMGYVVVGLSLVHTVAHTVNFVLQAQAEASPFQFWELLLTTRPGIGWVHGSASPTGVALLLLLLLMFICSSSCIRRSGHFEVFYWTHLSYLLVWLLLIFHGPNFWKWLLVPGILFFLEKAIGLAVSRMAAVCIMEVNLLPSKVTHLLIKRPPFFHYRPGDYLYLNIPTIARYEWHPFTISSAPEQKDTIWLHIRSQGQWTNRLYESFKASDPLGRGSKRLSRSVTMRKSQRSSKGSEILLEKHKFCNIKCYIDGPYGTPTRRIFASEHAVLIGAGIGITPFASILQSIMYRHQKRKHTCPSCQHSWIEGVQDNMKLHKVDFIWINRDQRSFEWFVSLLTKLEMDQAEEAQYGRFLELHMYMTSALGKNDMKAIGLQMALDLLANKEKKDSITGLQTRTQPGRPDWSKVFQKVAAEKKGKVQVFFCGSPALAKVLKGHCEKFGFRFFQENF

Molecules are shown by their SMILES. Activity calls are given as the source filed them. Unless noted, how the calls were made is not given here.

Torsin-1A (Homo sapiens), sequence (O14656 whole entry, looked up): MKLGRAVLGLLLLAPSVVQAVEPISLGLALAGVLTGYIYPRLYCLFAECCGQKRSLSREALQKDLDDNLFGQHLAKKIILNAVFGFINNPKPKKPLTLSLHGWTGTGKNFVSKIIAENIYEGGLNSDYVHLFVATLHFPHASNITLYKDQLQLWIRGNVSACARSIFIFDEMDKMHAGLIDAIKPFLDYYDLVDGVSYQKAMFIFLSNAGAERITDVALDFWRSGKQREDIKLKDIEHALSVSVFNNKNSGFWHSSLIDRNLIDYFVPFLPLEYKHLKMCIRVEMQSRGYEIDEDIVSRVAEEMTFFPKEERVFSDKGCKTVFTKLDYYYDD

For `CC(C)CNC(=O)[C@@H]1c2ccccc2C(=O)N(Cc2ccccc2)[C@H]1c1ccc(CO)cc1`, the composite z-score in test [1] is -0.267; in [6], -1.04; in [7], -0.285; in the test with Torsin-1A (Homo sapiens) [8] it was 0.3; in the test with Torsin-1A (Homo sapiens) [9] it was 1.2; in test [10], -0.693. This compound also came in with a composite z-score in test [12] of -0.106. The z-score in [2] was -0.692 (inactive); in [3], -0.33 (inactive); in test [4], 0.441 (inactive); in [5] it was -0.0682 (inactive); in test [11] it was -0.603 (inactive); in test [13], 1.49 (inactive). For the same compound, the z-score in [14] was 0.294 (inactive); in test [15] it was 2.44 (inactive); in test [16] it was 0.769 (inactive); in [17], -0.316; in test [18], -0.638 (inactive); in [19], -1.24 (inactive). The z-score in test [20] was -3.17.
As to `COC(=O)[C@@]1(CCC(=O)OC(C)(C)C)N=C(c2ccc(OCCCO)cc2)O[C@H]1c1ccccc1CN=[N+]=[N-]`, the composite z-score in test [1] is 0.113; in test [6] it was -0.139; in [7] it was 0.241; with Torsin-1A (Homo sapiens) [8], -0.193; in the test with Torsin-1A (Homo sapiens) [9] it was 0.261; in test [10], 0.339. The compound further had a composite z-score in [12] of 0.437. Besides, the z-score in test [2] was -2.35 (inactive); in test [3] it was -0.0281 (inactive); in test [4], 1.94 (inactive); in [5], -1.55 (inactive); in [11], -0.0301 (inactive); in [13], 21.3 (active). For the same compound, the z-score in test [14] was 6.25 (inactive); in [15], 0.765 (inactive); in [16], 1.4 (inactive); in [17], -0.184; in test [18] it was -1.47 (inactive); in test [19] it was -0.475 (inactive). In test [20], the z-score was -0.802.
Regarding `COCCOC(=O)N1C(=O)[C@@]2(c3cc(C#CC4(O)CCCCCC4)ccc31)[C@H](C(=O)NC[C@H](O)c1ccccc1)[C@H]1C(=O)O[C@H](c3ccccc3)[C@H](c3ccccc3)N1[C@@H]2c1ccc(O)cc1`, the composite z-score in test [1] was determined as 0.233; in test [6], 0.315; in test [7] it was 0.12; in the test with Torsin-1A (Homo sapiens) [8], 0.415; in the test with Torsin-1A (Homo sapiens) [9], 0.174; in test [10] it was 1.07. This compound also displayed a composite z-score in [12] of 0.501. In addition, the z-score in test [2] was -0.622 (inactive); in [3], 0.588 (inactive); in test [4], 0.342 (inactive); in [5], 0.0418 (inactive); in test [11] it was 0.664 (inactive); in test [13], 0.954 (inactive). Also, the z-score in test [14] is 1.01 (inactive); in test [15] it was 0.0635 (inactive); in [16], 1.05 (inactive); in test [17], 0.632; in test [18] it was 1.39 (inactive); in [19] it was 1.02 (inactive). The z-score in test [20] was 1.61.
As to `COCC1=C([C@H](O)CCc2ccccc2)[C@H](CO)n2c(=O)n(-c3ccccc3)c(=O)n2C1`, the composite z-score in test [1] was -0.419; in test [6] it was -0.101; in test [7] it was -0.154; with Torsin-1A (Homo sapiens) [8], -0.115; with Torsin-1A (Homo sapiens) [9], -0.414; in test [10], 0.199. Also, the composite z-score in test [12] was -0.409. For the same compound, the z-score in [2] is -1.24 (inactive); in [3], -0.84 (inactive); in [4] it was 0.129 (inactive); in [5], -0.2 (inactive); in test [11], 3.47 (inactive); in test [13] it was 2.67 (inactive). Further, the z-score in test [14] was -0.913 (inactive); in test [15], -0.618 (inactive); in [16] it was -1.61 (inactive); in test [17], 1.72; in test [18], -0.638 (inactive); in test [19], -2.05 (inactive). Further, the z-score in [20] is -0.659.
